According to PubChem BioAssay AID504332 (National Center for Advancing Translational Sciences (NCATS), 2011):
Screen size: about 350,000 compounds; about 31,000 (8.9%) were called active. Inconclusive results (about 15%) are left out. Shown is part of a subset that was picked to be rich in actives. Values without a mark were called inactive. Calls follow the shape of the dose curve; as a rule, active = well fitted inhibition curve with a large enough effect; inconclusive = small, poorly fitted or top-dose-only effect; inactive = no such curve, though single readings can be large or run the other way.

Target: Histone-lysine N-methyltransferase EHMT2 (Homo sapiens) (UniProt Q96KQ7)
Assay: qHTS Assay for Inhibitors of Histone Lysine Methyltransferase G9a; also: nearly all actives have a fitted effect of over 75% in size
Conditions: G9a H3K9 monomethylation, AlphaScreen, 2 h; series mostly up to 59 µM; activity, negative = inhibition: at the top concentration
Summary of the method: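 Readings reflect AlphaScreen signal from monomethyl-H3K9 antibody detection. HMT at 20 nM; substrate b-H3K9 500 nM; cofactor SAM 20 uM; 2 h RT reaction; compounds tested as titrations in qHTS with 15 min preincubation.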
% is scaled to controls: 0 for no effect and ±100 for the full control effect; potency is read from the fitted curve at half-maximal effect.

Chain of Histone-lysine N-methyltransferase EHMT2 (Homo sapiens) (Q96KQ7 913-1193 limits assumed): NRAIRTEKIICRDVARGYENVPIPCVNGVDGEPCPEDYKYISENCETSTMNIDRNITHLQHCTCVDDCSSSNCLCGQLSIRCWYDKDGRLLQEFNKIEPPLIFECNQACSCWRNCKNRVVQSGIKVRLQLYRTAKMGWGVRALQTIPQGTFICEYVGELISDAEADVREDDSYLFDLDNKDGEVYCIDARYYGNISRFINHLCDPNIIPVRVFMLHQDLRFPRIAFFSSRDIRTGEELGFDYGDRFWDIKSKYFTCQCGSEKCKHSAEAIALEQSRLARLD

Row | SMILES | Potency | activity, negative = inhibition
1 | O=C(N[C@@H](Cc1ccccc1)C(=O)OCc1ccccc1)c1nc[nH]c1C(=O)N[C@@H](Cc1ccccc1)C(=O)OCc1ccccc1 |  | 2.69% [at 102 µM] (inactive)
2 | CC1(NC(=O)CCS(=O)(=O)c2ccc(Cl)cc2)CCS(=O)(=O)C1 (stereo not drawn) |  | -5.47% [at 12.7 µM] (inactive)
3 | COc1ccc(OCCCON2C(=O)c3ccccc3C2=O)cc1 |  | -9.02% (inactive)
4 | O=C(c1ccc(CN2CCOCC2)cc1)N1CCN(c2ccccc2F)CC1 |  | 15.9% (inactive)
5 | Cc1ccccc1-c1cc(C(=O)NCC2CC2)n(CC2CC(c3cccnc3)=NO2)n1 (stereo not drawn) |  | -3.05% [at 0.501 µM] (inactive)
6 | COc1ccc(N2CCN(C(=O)CCc3nc(-c4ccc(C)cc4)no3)CC2)cc1 | 31.6 µM (active) | 
7 | S=c1[nH]ccn1-c1ccc(Cl)cc1 | 3.98 µM (active) | 
8 | Cc1ccc(CNC(=O)CCC(=O)N2Cc3ccccc3Oc3ncccc32)cc1 |  | -18.3% (inactive)
9 | CCOC(=O)c1c(-c2ccc(-c3ccccc3)cc2)csc1NC(=O)CCC(=O)O |  | -35% [at 102 µM] (inactive)
10 | CCOc1ccc(S(=O)(=O)NCCC(=O)NCC(C)(C)N2CCOCC2)cc1 |  | 14% [at 0.501 µM]
11 | CC1CN(C2CCN(C(=O)COc3ccccc3)CC2)CC(C)O1 (stereo not drawn) | 8.91 µM (active) | 
12 | Cc1cc(C)n(-c2nc(O)cc(=O)[nH]2)n1 | 4.47 µM (active) | 
13 | O=C(COC(=O)CCOc1ccccc1)Nc1cc(S(=O)(=O)N2CCCCC2)ccc1Cl |  | 4.58% [at 2.33 µM] (inactive)
14 | COC(=O)c1sc2[nH]c(=S)n(N)c(=O)c2c1C | 7.94 µM (active) | 
15 | CC(=NCc1ccco1)c1c(C(F)(F)F)[nH]n(-c2nc3ccccc3s2)c1=O |  | 1.72% [at 12.7 µM] (inactive)
16 | Cc1ccc(OCC(=O)OCc2cc(=O)n3nc(C4CC4)sc3n2)cc1 |  | 11.3% (inactive)
17 | CCOC(=O)c1nn(-c2cccc(C)c2)cc1C(=O)c1ccccc1 |  | -45.6% [at 2.33 µM] (inactive)
18 | CCCC(=O)N1c2ccc(-c3csc(N)n3)cc2CC1C (stereo not drawn) | 70.8 µM (active) | 
19 | Cc1oc2cc(Br)c(O)c(Br)c2c1C(=O)c1ccccc1 | 44.7 µM (active) | 
20 | Cc1nc2ccccn2c(=O)c1NC(=O)c1c(F)cccc1F |  | -4.54% (inactive)
21 | CC1(C)CC(=O)c2ccc(O)cc2O1 |  | 43.9% [at 102 µM] (inactive)
22 | C#CC(C)(CC)NC(=O)Cn1nnc(-c2ccc(OCc3c(F)cccc3Cl)cc2)n1 (stereo not drawn) |  | -5.54% (inactive)
23 | CNC(=S)N1CCN(c2ccccn2)CC1 |  | 20.4% (inactive)
24 | COc1ccc(C/C(C)=N/NC(=O)c2ccncc2)cc1 |  | 16.5% [at 102 µM] (inactive)

Row | SMILES | Potency | activity, negative = inhibition
25 | COc1ccc(-c2nc3sc(CCNS(=O)(=O)c4ccc(F)c(C)c4)c(C)n3n2)cc1 |  | 8.56% (inactive)
26 | Cc1ccc(S(=O)(=O)CCC(=O)Nc2nnc(CC(C)C)s2)cc1 |  | 8.95% [at 102 µM] (inactive)
27 | CCOC(=O)c1oc2c(CN3CCN(CCO)CC3)c(O)c(CC)cc2c(=O)c1-c1nc2ccccc2s1 | 17.8 µM (active) | 
28 | O=C(c1cccs1)N(C(=O)c1cccs1)c1ccccn1 |  | 2.68% (inactive)
29 | Cc1ccccc1NC(=O)C(C)OC(=O)CCC(=O)N(CC(C)C)c1c(N)n(CC(C)C)c(=O)[nH]c1=O (stereo not drawn) |  | -28.5% (inactive)
30 | CCOc1cc(N2CCOCC2)c(OCC)cc1NC(=O)COc1cccc2cccnc12 |  | 16.3% (inactive)
31 | CCOC(=O)c1ccccc1N1C(=O)C2Sc3[nH]c(=O)sc3C(/C=C/c3ccccc3)C2C1=O (stereo not drawn) | 3.16 µM (active) | 
32 | CC1CCCN(Cc2c(O)ccc3c(=O)c(Oc4ccc(C(C)(C)C)cc4)c(C(F)(F)F)oc23)C1 (stereo not drawn) |  | -6.89% (inactive)
33 | Cc1cc2ccccc2n2c(SCC(=O)N3CCN(C(=O)c4ccco4)CC3)nnc12 |  | -25.7% [at 102 µM] (inactive)
34 | Cc1cc2c(cc1C)C(c1cccc(OC(C)C)c1)CC(=O)N2 (stereo not drawn) |  | -3.79% (inactive)
35 | CCC(CC)c1nn2cc(-c3ccccc3)nc2s1 |  | 30.5% (inactive)
36 | COc1ccc(C2(C#N)CCC(C(=O)O)CC2)cc1OC1CCCC1 (stereo not drawn) |  | -32.8% [at 12.7 µM] (inactive)
37 | CCOC(=O)C1=C(CCc2ccccc2)NC(=O)NC1c1ccc2ccccc2c1 (stereo not drawn) |  | -5.48% [at 102 µM] (inactive)
38 | O=C(CN1CCN(c2ccccc2O)CC1)NC(=O)NCc1ccccc1 |  | -1.41% [at 12.7 µM]
39 | CCC(=O)Nc1ccc(C(=O)N2CCN(C(=O)c3ccco3)CC2)cc1 |  | 23.7% [at 102 µM] (inactive)
40 | CN(CC1CCCO1)S(=O)(=O)c1ccc(C(=O)Nc2ccc([N+](=O)[O-])cc2)cc1 (stereo not drawn) |  | -2.06% [at 102 µM] (inactive)
41 | O=S(=O)(c1ccc(Br)c2ccccc12)N1CCOCC1 |  | 24.5% [at 0.501 µM]
42 | CS(=O)(=O)N1CCc2cc(C(=O)Nc3ccccc3Br)ccc21 |  | -11.2% [at 102 µM] (inactive)
43 | CN(CC(=O)NCc1cccnc1)S(=O)(=O)c1cc(Cl)ccc1Cl |  | -31.6% [at 102 µM] (inactive)
44 | CSc1nccc(NC(=O)c2ccc(C(C)(C)C)cc2)n1 |  | 15.8% [at 0.501 µM] (inactive)
45 | COc1cc(C)cc(CN2CCC(Cc3ccccc3)CC2)c1O |  | -9.7% [at 2.33 µM] (inactive)
46 | O=C(NCCCc1ccccc1)C(=O)c1c[nH]c2ccccc12 |  | 72.9% [at 102 µM]
47 | COC(=O)c1cn(C)c2ccc(S(=O)(=O)N3CC(C)CC(C)C3)cc2c1=O (stereo not drawn) | 56.2 µM (active) | 
48 | Cc1cc(C)cc(N)c1 |  | 2.02% [at 0.501 µM] (inactive)
